Compounds without any hit were thinned out: in the full panel of roughly 83,000, 20% have a hit.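 Values shown are percent growth following 48 h exposure of cells in 96-well plates to a single concentration of compound; below 10 was considered active.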 A number with no mark means an inactive call. Calls of active or inactive are those of the source.

This is an account of results in PubChem BioAssay (NCI).

This assay concerns MDA-MB-435 melanoma. The assay can be described thus: NCI-60 one-dose screen, 48 h (100 = growth as untreated, 0 = no growth, -100 = all killed). The following applies: 10 µM.
For `O=C(/C=C/Nc1ccc(F)cc1F)c1ccc2c(c1)Nc1ccccc1S2`, the growth is 9.72% (active).

Turning to `C=C1CC[C@H](C(=C)C)[C@H]2C=C(C)C(=O)C3=C(C(=O)[C@@](C)(O)C3)[C@H]12`, the growth was -58% (active). The value for `CN(CCO)c1oc(-c2ccccc2)nc1[P+](c1ccccc1)(c1ccccc1)c1ccccc1` was 2.53% (active); that for `O=C(CNc1nc(-c2ccccc2)cs1)Nc1ccc([N+](=O)[O-])cc1Cl` was 44%; that for `COc1ccc(CCN2C(=O)/C(=C/c3csc(C#N)n3)SC2=S)cc1OC` was 23.5%.

With `Cc1ccc([N+](=O)[O-])c(C(=O)Nc2ccc(-c3ccc4c(c3)NC(=O)/C4=C\c3ccc[nH]3)cc2)c1`, the growth is 32%. Consider `COc1ccc(-c2nc(S(=O)(=O)c3ccccc3)c(S(C)(=O)=O)o2)cc1`, for which the growth was -60.2% (active). As for `Cc1ccc(-c2ccc(SCC(=O)Nc3ccc(Cl)c(C(F)(F)F)c3)nn2)cc1`, the growth was -18.8% (active). The value for `Cc1ccn2c(C(=O)c3ccc(Br)cc3)cc(-c3cc(-c4ccc(N(C)C)cc4)c(C#N)c(N)n3)c2c1` was 65%; that for `O=c1[nH]c2ccccc2cc1CSc1ccc(Nc2nccc(-c3ccc(Cl)cc3)n2)cc1` was 9.58% (active).

Take `CC1(C)CC[C@]2(C(=O)Nc3ccccc3)CC[C@]3(C)C(=CC[C@@H]4[C@@]5(C)CC[C@H](N)C(C)(C)[C@@H]5CC[C@]43C)[C@H]2C1`: the growth is 59.1%. The value for `Cc1ccc(NC(=O)NCn2c(=O)[nH]c3ccccc3c2=O)cc1` was 86.3%; that for `COc1cc(/C=C/C(=O)c2cc(OC)c(OC)c(OC)c2)ccc1Oc1nc(Nc2ccc(F)cc2)nc(N(C)C)n1` was -62.4% (active). The value for `Cn1cc(/C=N/Nc2ccnc3cc(Cl)ccc23)c2ccccc21` was -83.5% (active); that for `N#Cc1ccc(-c2nn(-c3ccc(C(=O)O)cc3)cc2CNc2cc(Cl)cc(C(F)(F)F)c2)cc1` was 9.7% (active); that for `O=C1NC(=NC23CC4CC(CC(C4)C2)C3)N/C1=C\c1ccc2ncccc2n1` was -11.4% (active). The value for `COc1ccc(/C=C/C(=O)c2ccc(NC(=O)CN3C(=O)NC(C)(c4ccccc4)C3=O)cc2)cc1` (configuration not stated) was 16.7%; that for `O=C(c1ccc(Cl)cc1)C1[C@H](c2ccccc2Br)[C@@H](c2ccccc2)NC12C(=O)Nc1ccc(Cl)cc12` (some centres not stated) was -35.1% (active); that for `O=C1CCC(N2Cc3cc(NC(=O)COc4ccccc4)ccc3C2=O)C(=O)N1` (configuration not stated) was 88.1%. As to `CC1(c2ccccc2)NC(=O)N(CC(=O)Nc2ccc(C(=O)/C=C/c3ccc(Cl)cc3)cc2)C1=O` (configuration not stated), the growth is -76.4% (active).

Consider `C#CCNC(=O)CCC(=O)OC[C@]12CC[C@@H](C(=C)C)[C@@H]1C1CC[C@@H]3[C@@]4(C)CCCNC(C)(C)[C@@H]4CC[C@@]3(C)[C@]1(C)CC2` (some centres not stated), for which the growth is -32.2% (active). On to `CCCn1c(=O)c2[nH]c(-c3ccc(OCc4nc5ccc(F)cc5[nH]4)cc3)nc2n(CCC)c1=O`, for which the growth is 47.8%. The value for `COC[C@@H](CC(C)C)N=C1NC(=O)/C(=C/c2ccc3ncsc3c2)N1` was 12.7%. The value for `COc1ccc(C=CC(=O)c2ccc(-n3c(C)nc4c(cnn4-c4ccccc4)c3=O)cc2)cc1` was 11.2%; that for `O=C(c1ccc(Cl)cc1)C1[C@H](c2ccccc2Br)[C@@H](c2ccccc2)NC12C(=O)Nc1ccc(Br)cc12` (some centres not stated) was -39.7% (active); that for `O=C(Nc1cccc(C(F)(F)F)c1)c1cncc(C#Cc2cnc3ccc(N4CCOCC4)nn23)c1` was 4.32% (active). The value for `N#Cc1c(-c2ccc(F)cc2)nc(SCc2ccc([N+](=O)[O-])cc2)nc1N1CCOCC1` was 84%; that for `NS(=O)(=O)c1ccc(NC(=O)CSc2ccc(-c3ccc(Cl)cc3)nn2)c(Br)c1` was 84.8%; that for `CC(=O)NCC1=C(C)C=C2C(=O)[C@](C)(O)C3(CC3)C(C)=C21` was -80% (active). For `CC(=O)Nc1nc(-c2ccc(N3CCN(C)CC3)c(NS(=O)(=O)c3cccc4c(N(C)C)cccc34)c2)cs1`, the growth is 51.5%. The value for `O=C(CSc1nnc(-c2ccc3nc(-c4ccc(Cl)cc4)[nH]c3c2)o1)Nc1ccc(Br)cc1` was -88% (active); that for `COc1cc2c3c(n(CCCNCCO)c(=O)c2cc1OC)-c1nc2c(cc1C3=O)OCO2` was 45.2%; that for `Cc1ccc(NCC(=O)Nn2c(COc3ccccc3)nc3ccccc3c2=O)cc1` was 92.6%.

As for `O=C(c1ccccc1)n1ccc(-c2cc3cc(Br)ccc3oc2=O)n1`, the growth was 48.9%. The value for `Cc1ccc(CSc2nc(Cl)c(C#N)c(-c3ccc(F)cc3)n2)cc1` was 99.7%; that for `COc1cc(/C=C/C(=O)c2ccc(F)cc2)ccc1Oc1nc(Nc2ccc(F)cc2)nc(N(C)C)n1` was 68.5%; that for `COc1cc2oc(-c3cccc(C(=O)Nc4ccc(Cl)cc4)c3)cc(=O)c2c(OCCNC(=O)CNC(=O)OC(C)(C)C)c1OC` was 66.7%.
